# According to PubChem BioAssay:
# Calls of active or inactive are those of the source.
# Legend:
# [1] = E. coli DRC41 culture turbidity changes, primary screen, E. coli filamentation inducer project, strain DRC41, OD650, 48 h (AID 1152);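 note: E. coli MC1000 strain DRC41 lacking acrAB efflux pump and sulA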; conditions: E. coli DRC41 (acrAB sulA), higher = more signal, called active from +8 up or from −8 down
# [2] = small-molecule binders of probe aLefty1, primary screen, biochemical, small-molecule microarray, 635/667 nm fluorescence (AID 1153); conditions: higher = more signal;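 note: score merges spot fluorescence with signal-to-noise ratio from the scanned slide images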
# [3] = PSAC antagonists in infected red cells, primary screen, cell-based, P. falciparum Indochina, OD700, 1 h (AID 1154); conditions: P. falciparum Indochina infected RBC osmotic lysis, higher = more signal, called active from +8 up or from −8 down
# [4] = PSAC antagonists in infected red cells, primary screen, cell-based, P. falciparum Indochina, OD700, 2 h (AID 1155);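 note: lysis reports solute entry through the parasite surface anion channel PSAC; channel blockers reduce lysis of infected cells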; conditions: P. falciparum Indochina infected erythrocytes, osmotic lysis OD700; higher = more signal, called active from +8 up or from −8 down
# [5] = osmotic lysis modulators in infected erythrocytes, primary screen, PSAC antagonist project, cell-based, P. falciparum Indochina, OD700, 3 h (AID 1156); conditions: higher = more signal, called active from +8 up or from −8 down
# [6] = PSAC antagonists in infected red cells, primary screen, cell-based, P. falciparum Indochina, OD700, 18 h (AID 1157); conditions: P. falciparum Indochina infected erythrocytes, osmotic lysis OD700, 18 h; higher = more signal, called active from +8 up or from −8 down
# [7] = modulators of S6 phosphorylation in cells, primary screen, cell-based, A549, cytoblot, luminescence, serum-stimulated (AID 1158); conditions: A549 phospho-S6 cytoblot, 5 h, higher = more signal;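 note: serum-stimulated A549 lung adenocarcinoma cells; signal is phosphorylated S6 detected by cytoblot immunostaining with HRP secondary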
# [8] = molecular target: NADPH oxidase 2 (Homo sapiens) (UniProt P04839); test: NOX2-dependent H2O2 signal modulators, primary screen, NOX inhibitor project, cell-based, HEK293-NOX2, PMA-stimulated, Amplex Red fluorescence (AID 1159); conditions: 45 min, higher = more signal, called active from +8 up or from −8 down; note: test concentration not given here
# NADPH oxidase 2 (Homo sapiens), sequence (P04839 whole entry, looked up): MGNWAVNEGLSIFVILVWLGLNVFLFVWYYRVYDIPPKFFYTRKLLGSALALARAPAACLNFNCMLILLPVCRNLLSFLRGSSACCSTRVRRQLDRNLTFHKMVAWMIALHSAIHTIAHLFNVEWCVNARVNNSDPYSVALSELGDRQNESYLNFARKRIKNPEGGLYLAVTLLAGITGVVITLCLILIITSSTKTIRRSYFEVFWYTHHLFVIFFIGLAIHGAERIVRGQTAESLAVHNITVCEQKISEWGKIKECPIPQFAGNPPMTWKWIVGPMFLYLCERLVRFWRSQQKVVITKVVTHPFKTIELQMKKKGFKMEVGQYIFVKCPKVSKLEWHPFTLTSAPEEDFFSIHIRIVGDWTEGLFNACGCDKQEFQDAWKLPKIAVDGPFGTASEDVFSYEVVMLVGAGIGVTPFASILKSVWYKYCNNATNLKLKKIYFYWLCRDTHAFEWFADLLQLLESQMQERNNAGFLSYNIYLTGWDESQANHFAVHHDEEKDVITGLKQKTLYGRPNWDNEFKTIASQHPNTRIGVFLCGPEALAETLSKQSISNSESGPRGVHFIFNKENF
# [9] = molecular target: NADPH oxidase 4 (Homo sapiens) (UniProt Q9NPH5); test: NOX4-dependent H2O2 signal modulators, primary screen, NOX inhibitor project, cell-based, HEK293-NOX4, tetracycline-induced, Amplex Red fluorescence (AID 1160); conditions: 45 min, higher = more signal, called active from +8 up or from −8 down
# NADPH oxidase 4 (Homo sapiens), sequence (Q9NPH5 whole entry, looked up): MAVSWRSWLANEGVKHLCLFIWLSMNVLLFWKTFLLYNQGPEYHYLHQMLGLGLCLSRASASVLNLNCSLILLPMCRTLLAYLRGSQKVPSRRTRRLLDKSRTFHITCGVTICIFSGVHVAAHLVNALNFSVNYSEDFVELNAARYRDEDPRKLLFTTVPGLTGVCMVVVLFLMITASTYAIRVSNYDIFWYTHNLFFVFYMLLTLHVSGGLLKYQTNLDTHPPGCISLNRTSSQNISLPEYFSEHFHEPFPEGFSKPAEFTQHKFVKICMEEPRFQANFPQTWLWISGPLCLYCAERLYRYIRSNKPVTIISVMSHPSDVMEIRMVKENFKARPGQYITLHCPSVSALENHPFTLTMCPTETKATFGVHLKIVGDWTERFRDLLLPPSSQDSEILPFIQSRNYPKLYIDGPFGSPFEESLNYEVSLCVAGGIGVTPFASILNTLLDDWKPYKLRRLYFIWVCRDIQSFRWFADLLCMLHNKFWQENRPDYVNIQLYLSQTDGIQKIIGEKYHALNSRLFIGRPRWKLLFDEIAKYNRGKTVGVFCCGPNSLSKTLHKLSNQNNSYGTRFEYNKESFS
# [10] = molecular target: NADPH oxidase 5 (Homo sapiens) (UniProt Q96PH1); test: NOX5-dependent H2O2 signal modulators, primary screen, NOX inhibitor project, cell-based, HEK293-NOX5, Amplex Red fluorescence (AID 1161); conditions: HEK293-NOX5, ionomycin, 45 min, higher = more signal
# NADPH oxidase 5 (Homo sapiens), sequence (Q96PH1 whole entry, looked up): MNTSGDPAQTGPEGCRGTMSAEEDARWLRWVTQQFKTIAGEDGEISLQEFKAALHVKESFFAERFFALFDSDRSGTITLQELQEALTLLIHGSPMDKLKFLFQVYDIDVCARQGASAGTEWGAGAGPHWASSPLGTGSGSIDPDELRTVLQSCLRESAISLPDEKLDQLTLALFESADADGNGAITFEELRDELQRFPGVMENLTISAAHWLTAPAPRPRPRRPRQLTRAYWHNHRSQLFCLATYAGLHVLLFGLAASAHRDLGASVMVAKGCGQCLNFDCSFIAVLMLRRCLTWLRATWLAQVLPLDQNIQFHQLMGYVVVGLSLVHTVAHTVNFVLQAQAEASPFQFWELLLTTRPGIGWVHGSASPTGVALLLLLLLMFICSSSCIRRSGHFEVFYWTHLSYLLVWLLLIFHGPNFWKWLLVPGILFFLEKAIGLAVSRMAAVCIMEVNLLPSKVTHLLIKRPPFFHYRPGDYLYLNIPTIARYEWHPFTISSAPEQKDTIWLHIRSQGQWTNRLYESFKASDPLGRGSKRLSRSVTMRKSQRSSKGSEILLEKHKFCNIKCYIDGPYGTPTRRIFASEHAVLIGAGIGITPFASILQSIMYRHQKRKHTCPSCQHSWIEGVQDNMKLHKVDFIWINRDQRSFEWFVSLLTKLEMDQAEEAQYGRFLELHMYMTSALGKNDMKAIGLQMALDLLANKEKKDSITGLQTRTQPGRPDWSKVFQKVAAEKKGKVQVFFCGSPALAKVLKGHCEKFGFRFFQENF
# [11] = A549 cell viability effects, profiling panel, calcein-AM fluorescence, 48 h, basal (AID 1162); conditions: higher = more signal; note: test concentration not given here
# [12] = adipocyte viability effects, profiling panel, cell-based, 3T3-L1 adipocytes, calcein-AM fluorescence, 48 h, basal (AID 1163); conditions: 3T3-L1 adipocytes viability, higher = more signal; note: test concentration not given here
# [13] = HepG2 cell viability effects, profiling panel, calcein-AM fluorescence, 48 h, basal (AID 1164); conditions: higher = more signal; note: test concentration not given here
# [14] = MM1S cell viability effects, profiling panel, calcein-AM fluorescence, 48 h, basal (AID 1165); conditions: higher = more signal;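 note: viability of MM1S multiple myeloma cells under basal unstimulated conditions; test concentration not given here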
# [15] = basal RPMI8226 viability, no added stimulus, profiling panel, cell-based, calcein-AM fluorescence, 48 h, PK04 Diversity Set (AID 1166); conditions: RPMI8226 myeloma viability, higher = more signal;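 note: cells grown under basal conditions without added stimulus; test concentration not given here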
# [16] = basal HepG2 mitochondrial membrane potential changes, profiling panel, cell-based, JC-1 fluorescence, 24 h, 100 nL compound (AID 1167); conditions: higher = more signal; note: test concentration not given here
# [17] = basal 3T3-L1 adipocyte mitochondrial potential changes, profiling panel, cell-based, JC-1 fluorescence, 3T3-L1 adipocytes, 24 h, 100 nL compound (AID 1168); conditions: JC-1 mitochondrial fluorescence, higher = more signal, called active from +8 up or from −8 down; note: test concentration not given here
# [18] = basal RPMI8226 mitochondrial membrane potential changes, profiling panel, cell-based, JC-1 fluorescence, 24 h, 100 nL compound (AID 1169); conditions: RPMI8226 myeloma, JC-1 mitochondrial potential fluorescence, higher = more signal; note: test concentration not given here
# [19] = basal MM1S mitochondrial membrane potential changes, profiling panel, cell-based, JC-1 fluorescence, 24 h, 100 nL compound (AID 1170); conditions: higher = more signal; note: test concentration not given here
# [20] = A549 lung cancer cell viability effects, profiling panel, resazurin fluorescence, 24 h, PK04 Diversity Set (AID 1171); conditions: higher = more signal, called active from +8 up or from −8 down; note: test concentration not given here
SMILES,z-score [1],composite z-score [2],z-score [3],z-score [4],z-score [5],z-score [6],z-score [7],z-score [8],z-score [9],z-score [10],z-score [11],z-score [12],z-score [13],z-score [14],z-score [15],z-score [16],z-score [17],z-score [18],z-score [19],z-score [20]
CC(=O)NCCCC[C@@H]1NC(=O)[C@H]2C[C@@H](C(=O)NCCCCCC[N+](C)(C)C)[C@@H](c3cccc(OCCO)c3)N2C1=O,1.52 (inactive),0.147,2.86 (inactive),-1.48 (inactive),0.657 (inactive),-2.25 (inactive),0.778,-0.329 (inactive),0.383 (inactive),-0.465,-0.144,1.14,-0.827,0.385,-0.418,-1.44,0.326 (inactive),-0.135,-0.872,0.925 (inactive)
C=C(C(=O)CC[C@H](OC(C)=O)c1ccc(OCCO)cc1)C(C)C,2.32 (inactive),0.0004,1.73 (inactive),-0.266 (inactive),-1.84 (inactive),-0.944 (inactive),0.823,-3.44 (inactive),-1.75 (inactive),-3.36,-0.809,-0.38,-1.22,-0.984,-1.73,-1.05,-0.00642 (inactive),0.364,0.19,-0.358 (inactive)
O=C1OCCC=C[C@H]2OC34C=CCN(c5ccc6ccccc6c5)C(=O)[C@H]3N(CCCCCO)C(=O)[C@@H]4C12 (stereo not given in full),1.3 (inactive),0.831,3.56 (inactive),0.526 (inactive),2 (inactive),0.599 (inactive),-0.37,1.95 (inactive),0.913 (inactive),2.57,0.32,-0.691,1.84,1.35,0.0492,1.53,-0.279 (inactive),-0.0802,-0.0576,0.384 (inactive)
C=CCC(OC(C)=O)[C@@H]1[C@@H](N(Cc2cccc3ccccc23)C(=O)c2cccc3ccccc23)c2cc(OCCCO)ccc2N1C(=O)c1ccc2ccccc2n1 (stereo not given in full),-0.773 (inactive),0.0622,1.1 (inactive),0.613 (inactive),-0.249 (inactive),0.532 (inactive),0.443,-0.62 (inactive),-0.419 (inactive),-2.42,-0.7,0.161,-0.571,-0.399,-0.128,0.978,-1.2 (inactive),-0.133,0.248,0.0076 (inactive)
O=c1cccc(CCc2ccccc2)o1,-1.21 (inactive),-0.15,1.83 (inactive),0.584 (inactive),-0.13 (inactive),0.339 (inactive),-0.467,0.378 (inactive),0.12 (inactive),-0.339,-0.0082,-0.519,0.926,-0.441,-0.709,-0.903,-0.352 (inactive),-0.976,0.226,-0.574 (inactive)
O=C1OCC=C[C@H]2OC34C=CCN(c5ccc6ccccc6c5)C(=O)[C@H]3N(CCCO)C(=O)[C@@H]4[C@@H]12 (stereo not given in full),0.392 (inactive),0.251,0.638 (inactive),-0.0892 (inactive),0.572 (inactive),-1.56 (inactive),1.28,1.09 (inactive),-0.0483 (inactive),0.904,0.501,1.79,0.0068,-0.608,-0.691,-0.448,-0.517 (inactive),0.0183,-0.46,-1.09 (inactive)
O=C(OCCF)C1=CCC(c2cccc(Cl)c2)O1 (stereo not given),0.562 (inactive),-0.378,16.4 (active),0.0666 (inactive),-0.628 (inactive),-1.21 (inactive),0.543,-0.0482 (inactive),0.842 (inactive),0.382,0.558,-0.0426,0.303,1.17,0.669,0.89,1.15 (inactive),-1.07,-0.157,-0.61 (inactive)
COc1cc(C(O)C2C=CC3C(=O)N(c4ccccc4)C(=O)C3N2Nc2ccc(C#N)cc2)cc(OC)c1OC (stereo not given),-1.64 (inactive),0.233,24 (active),7.24 (inactive),0.86 (inactive),1.76 (inactive),-1.15,-2.04 (inactive),-5.26 (inactive),-5.34,-1.26,0.0434,-0.272,0.0375,-0.269,-1.36,-1.51 (inactive),0.433,-0.314,-0.404 (inactive)
COCCCNC(=O)[C@@]1(C)c2ccccc2C(=O)N(Cc2cc(C(F)(F)F)cc(C(F)(F)F)c2)[C@H]1c1ccc(CO)cc1,0.811 (inactive),-0.0969,3.5 (inactive),-0.185 (inactive),-0.583 (inactive),0.472 (inactive),-0.434,-1.09 (inactive),-0.274 (inactive),-0.706,-0.0997,-0.872,0.771,0.384,-0.509,1.59,1.01 (inactive),0.222,-0.668,0.545 (inactive)
